For 8 compounds, growth inhibition results are on record in PubChem BioAssay (NCI).

This is part of a sample that, as a whole, favours compounds with a hit. Of some 79,000 tested, about 15% had one in any assay. Values without a mark were called inactive. The source made the active and inactive calls. No stated cut-off is given here; in the data, active means growth inhibition above about 70%; inactive means the rest.

The test in a line: NCI Yeast Anticancer Drug Screen. Data for the rad18 strain (AID 177). The settings on record: S. cerevisiae rad18 mutant growth inhibition, hits give high values. The procedure:
Growth inhibition of yeast strains with defined genetic alterations is measured as a screen for potential anti-cancer activity. Selected strains with alterations in DNA damage repair or cell cycle control were exposed to compounds and growth inhibition was measured relative to vehicle treated controls. The strain used in this assay is rad18

On to `CN(C)C[C@H]1CC[C@@H](CN(C)C)C1=O`, for which the growth inhibition by setting is: (at 1.2 µM) 21%; (at 3.7 µM) 21%; (at 11.0 µM) 22%; (at 33.0 µM) 36%; (at 100.0 µM) 87% (active).

Turning to `CC(O)C(O)C(O)C(/C=N\Nc1ccccc1)=N/Nc1ccccc1` (stereo not given), the growth inhibition (at 1.2 µM) was 5%; the growth inhibition (at 3.7 µM) was 9%; the growth inhibition (at 11.0 µM) is 9%; the growth inhibition (at 33.0 µM) was 95% (active); the growth inhibition (at 100.0 µM) was 99% (active).

Regarding `CC(C)(C)c1nc2c(o1)C(=O)c1ccccc1C2=O`, the growth inhibition is, setting by setting: (at 1.2 µM) -25%; (at 3.7 µM) -14%; (at 11.0 µM) 4%; (at 33.0 µM) 77% (active); (at 100.0 µM) 95% (active).

Turning to `C=CCC1=C(C)C(OC(=O)/C=C/c2ccccc2)CC1=O` (stereo not given), the growth inhibition is, setting by setting: (at 1.2 µM) -5%; (at 3.7 µM) 0%; (at 11.0 µM) -1%; (at 33.0 µM) 5%; (at 100.0 µM) 31%.

For the compound `O=C1CSc2cc([N+](=O)[O-])ccc2N1`, the growth inhibition runs as follows: (at 1.2 µM) 0%; (at 3.7 µM) -18%; (at 11.0 µM) -3%; (at 33.0 µM) -2%; (at 100.0 µM) -13%.

For the compound `S=C(N/N=C(/c1ccccc1)c1ccccn1)N1CCCCCC1`, the growth inhibition was 8% (at 1.2 µM); 20% (at 3.7 µM); 20% (at 11.0 µM); 6% (at 33.0 µM); 19% (at 100.0 µM).

For `CC(=O)Oc1ccc2c(c1)Cc1cc(N=C3C=CC(=O)O3)ccc1-2`, the growth inhibition was 15% (at 1.2 µM); 50% (at 3.7 µM); 97% (active) (at 11.0 µM); 98% (active) (at 33.0 µM); 96% (active) (at 100.0 µM).

As to `COC(=O)CCNc1c2ccccc2nc2cccc([N+](=O)[O-])c12`, the growth inhibition runs as follows: (at 1.2 µM) 97% (active); (at 3.7 µM) 97% (active); (at 11.0 µM) 95% (active); (at 33.0 µM) 97% (active); (at 100.0 µM) 97% (active).
